Source: PubChem BioAssay (NCATS)
Records with an inconclusive call do not appear. Activity calls are given as the source filed them. Calls follow the shape of the dose curve; as a rule, active = well fitted curve in the direction sought with a large enough effect; inconclusive = small, poorly fitted or top-dose-only effect, or another doubt; inactive = no such curve, though single readings can be large; an effect the other way counts as inactive or inconclusive.

Assays:
[1] = Quantitative High-Throughput drug screen in 47 multiple myeloma cell lines against the NCATS MIPE library collection: KHM11_PLB cell viability assay (AID 1918962); also: nearly all actives have a fitted effect of over 35% in size
How it was run: (§1)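 CellTiter-Glo luminescence (ATP) after 48 h compound exposure, 37C/5% CO2; 500 cells/well; MIPE 4.0 approved/investigational drugs pinned in; DMSO = 100%, media only = 0% viability.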

[2] = Quantitative High-Throughput drug screen in 47 multiple myeloma cell lines against the NCATS MIPE library collection: JIM3_ECACC cell viability assay (AID 1918963; also: nearly all actives have a fitted effect of over 35% in size)
How it was run: as §1

[3] = Quantitative High-Throughput drug screen in 47 multiple myeloma cell lines against the NCATS MIPE library collection: INA6_PLB cell viability assay (AID 1918965; also: nearly all actives have a fitted effect of over 55% in size)
How it was run: (§2)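 Myeloma cells (500 per well) were exposed to MIPE 4.0 compounds by pin transfer and incubated 48 hours at 37C, 5% CO2. Viability was read as ATP by CellTiter-Glo luminescence, normalised to DMSO (100%) and media-only (0%) wells.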

[4] = Quantitative High-Throughput drug screen in 47 multiple myeloma cell lines against the NCATS MIPE library collection: JJN3_DSMZ cell viability assay (AID 1918966; also: nearly all actives have a fitted effect of over 50% in size)
How it was run: (§3)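 Myeloma cell lines, 500 cells per well, exposed to MIPE 4.0 library compounds for 48 h at 37C, 5% CO2. Viability from ATP by CellTiter-Glo luminescence; normalised to DMSO (100%) and media-only (0%) wells.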

[5] = Quantitative High-Throughput drug screen in 47 multiple myeloma cell lines against the NCATS MIPE library collection: H1112_PLB cell viability assay (AID 1918967; also: nearly all actives have a fitted effect of over 30% in size)
How it was run: as §3

[6] = Quantitative High-Throughput drug screen in 47 multiple myeloma cell lines against the NCATS MIPE library collection: Karpas25_ECACC cell viability assay (AID 1918968; also: nearly all actives have a fitted effect of over 35% in size)
How it was run: as §3

[7] = Quantitative High-Throughput drug screen in 47 multiple myeloma cell lines against the NCATS MIPE library collection: KMS12BM_JCRB cell viability assay (AID 1918971); also: nearly all actives have a fitted effect of over 35% in size
How it was run: (§4)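 Steps: seed 500 cells per well; pin-transfer MIPE 4.0 library; incubate 48 h at 37C, 5% CO2, humidified; add CellTiter-Glo, 5 min room temperature; read luminescence.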

[8] = Quantitative High-Throughput drug screen in 47 multiple myeloma cell lines against the NCATS MIPE library collection: KMS12PE_JCRB cell viability assay (AID 1918972); also: nearly all actives have a fitted effect of over 30% in size
How it was run: as §2

[9] = Quantitative High-Throughput drug screen in 47 multiple myeloma cell lines against the NCATS MIPE library collection: KMS26_JCRB cell viability assay (AID 1918975); also: nearly all actives have a fitted effect of over 45% in size
How it was run: as §4

[10] = Quantitative High-Throughput drug screen in 47 multiple myeloma cell lines against the NCATS MIPE library collection: MMM1_PLB cell viability assay (AID 1918976); also: nearly all actives have a fitted effect of over 35% in size
How it was run: (§5)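 Myeloma cells (500/well) treated with MIPE 4.0 compounds for 48 h at 37 °C, 5% CO2. Viability read as ATP via CellTiter-Glo luminescence after 5 min at RT; DMSO-only wells = 100%, media-only = 0% viability.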

[11] = Quantitative High-Throughput drug screen in 47 multiple myeloma cell lines against the NCATS MIPE library collection: MOLP8_DSMZ cell viability assay (AID 1918977); also: nearly all actives have a fitted effect of over 45% in size
How it was run: as §5

[12] = Quantitative High-Throughput drug screen in 47 multiple myeloma cell lines against the NCATS MIPE library collection: NCIH929_DSMZ cell viability assay (AID 1918978); also: nearly all actives have a fitted effect of over 35% in size
How it was run: as §5

[13] = Quantitative High-Throughput drug screen in 47 multiple myeloma cell lines against the NCATS MIPE library collection: MM1S_ATCC cell viability assay (AID 1918980); also: nearly all actives have a fitted effect of over 45% in size
How it was run: as §5

[14] = Quantitative High-Throughput drug screen in 47 multiple myeloma cell lines against the NCATS MIPE library collection: MM1R_ATCC cell viability assay (AID 1918981); also: nearly all actives have a fitted effect of over 35% in size
How it was run: as §5

[15] = Quantitative High-Throughput drug screen in 47 multiple myeloma cell lines against the NCATS MIPE library collection: KMS27_JCRB cell viability assay (AID 1918970); details: KMS27 myeloma cells, CellTiter-Glo ATP viability, 48 h; viability (% of DMSO): at 45.8 µM (top of the series); also: nearly all actives have a fitted effect of over 30% in size
How it was run: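 KMS27_JCRB myeloma cells, 500 per well, exposed 48 h at 37 C, 5% CO2 to MIPE 4.0 compounds. Viability from ATP by CellTiter-Glo luminescence, normalized to DMSO (100%) and medium-only (0%) wells.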

[16] = Quantitative High-Throughput drug screen in 47 multiple myeloma cell lines against the NCATS MIPE library collection: KMS20_JCRB cell viability assay (AID 1918973); also: nearly all actives have a fitted effect of over 45% in size
How it was run: as §3

[17] = Quantitative High-Throughput drug screen in 47 multiple myeloma cell lines against the NCATS MIPE library collection: KMS21BM_JCRB cell viability assay (AID 1918974); details: ATP luminescence, 48 h; viability: at 45.8 µM (top of the series)
How it was run: as §3

[18] = Quantitative High-Throughput drug screen in 47 multiple myeloma cell lines against the NCATS MIPE library collection: OCIMY1_PLB cell viability assay (AID 1918979); also: nearly all actives have a fitted effect of over 35% in size
How it was run: as §5

[19] = Quantitative High-Throughput drug screen in 47 multiple myeloma cell lines against the NCATS MIPE library collection: LP1_DSMZ cell viability assay (AID 1918982); also: nearly all actives have a fitted effect of over 35% in size
How it was run: as §5

Measured: Potency
Potency is read from the fitted curve at half-maximal effect.

Cc1cnc(NC(=O)Nc2cc(Br)c(C)cc2OC[C@@H]2CNCCO2)cn1
active: [1] 20.9 µM | [2] 0.935 µM | [3] 0.469 µM | [4] 18.7 µM | [5] 5.9 µM | [6] 16.6 µM | [7] 9.35 µM | [8] 0.833 µM | [9] 16.6 µM | [10] 18.7 µM | [11] 4.69 µM | [12] 7.43 µM | [13] 0.662 µM | [14] 0.743 µM

c1cc(CN2CCCNCCNCCCNCC2)ccc1CN1CCCNCCNCCCNCC1
inactive: [1] | [2] | [3] | [5] | [15] | [7] | [9]

c1cncc(CN2CCC(n3ncc4c(N5CCOCC5)nc(-c5ccc6[nH]ccc6c5)nc43)CC2)c1
active: [1] 1.66 µM | [2] 5.26 µM | [3] 5.9 µM | [4] 5.9 µM | [5] 13.2 µM | [6] 2.35 µM | [7] 13.2 µM | [16] 1.18 µM | [9] 4.69 µM | [10] 7.43 µM | [11] 2.96 µM | [12] 0.332 µM | [18] 16.6 µM | [13] 5.9 µM | [14] 5.9 µM | [19] 5.9 µM
inactive: [17]

CN1C(C(=O)Nc2ccccn2)=C(O)c2sc(Cl)cc2S1(=O)=O
inactive: [15] | [8] | [18]
active: [1] 3.32 µM | [2] 3.72 µM | [3] 2.64 µM | [4] 3.72 µM | [6] 2.64 µM | [9] 14.8 µM | [10] 20.9 µM | [13] 5.26 µM | [14] 18.7 µM | [19] 4.69 µM

OCCNC1CCCc2c1[nH]c1ccc(-c3ccccc3)cc21 (stereo not given)
active: [1] 9.35 µM | [2] 18.7 µM | [3] 7.43 µM | [4] 23.5 µM | [5] 20.9 µM | [6] 9.35 µM | [15] 23.5 µM | [7] 37.2 µM | [8] 8.33 µM | [16] 5.26 µM | [9] 20.9 µM | [10] 20.9 µM | [12] 13.2 µM | [18] 26.4 µM | [13] 20.9 µM | [14] 20.9 µM | [19] 23.5 µM

COc1cc2ncnc(Nc3cccc(Br)c3)c2cc1OC
active: [1] 16.6 µM | [2] 2.64 µM | [3] 3.32 µM | [4] 20.9 µM | [6] 0.526 µM | [15] 23.5 µM | [7] 0.0418 µM | [8] 14.8 µM | [16] 0.743 µM | [9] 16.6 µM | [13] 0.0148 µM

C[C@@]12C(=O)OC(=O)[C@@]1(C)C1CCC2O1
active: [1] 2.35 µM | [2] 1.87 µM | [3] 2.64 µM | [4] 0.662 µM | [5] 3.72 µM | [6] 1.18 µM | [15] 2.09 µM | [7] 1.66 µM | [8] 1.87 µM | [16] 2.64 µM | [9] 2.09 µM | [10] 1.87 µM | [12] 2.64 µM | [18] 5.26 µM | [13] 1.66 µM | [14] 2.35 µM | [19] 3.72 µM

CN(C)CCN1C(=O)c2cccc3cc(N)cc(c23)C1=O
active: [1] 7.43 µM | [2] 14.8 µM | [3] 3.32 µM | [4] 20.9 µM | [5] 18.7 µM | [6] 18.7 µM | [7] 5.26 µM | [8] 18.7 µM | [9] 20.9 µM | [10] 11.8 µM | [11] 23.5 µM | [12] 8.33 µM | [18] 23.5 µM | [13] 14.8 µM | [14] 9.35 µM | [19] 20.9 µM

O=C(Nc1cccc(Nc2ncc(Br)c(NCCc3cnc[nH]3)n2)c1)N1CCCC1
inactive: [15]
active: [1] 1.18 µM | [2] 6.62 µM | [3] 0.743 µM | [4] 11.8 µM | [5] 9.35 µM | [6] 5.9 µM | [7] 18.7 µM | [16] 5.9 µM | [9] 10.5 µM | [10] 18.7 µM | [11] 6.62 µM | [12] 7.43 µM | [13] 18.7 µM | [14] 14.8 µM | [19] 20.9 µM

Oc1cc(-c2nc(-c3ccccc3)[nH]c2-c2ccncc2)ccc1Cl
active: [1] 1.18 µM | [2] 20.9 µM | [4] 18.7 µM | [6] 2.96 µM | [15] 2.64 µM | [7] 20.9 µM | [8] 14.8 µM | [17] 3.32 µM | [9] 16.6 µM | [10] 18.7 µM | [12] 3.72 µM | [18] 10.5 µM | [13] 4.69 µM | [14] 14.8 µM
inactive: [19]

O=C(C[C@@H]1CC=CCCC(=O)O[C@H](c2ccccc2)CNC1=O)NCc1ccc(Cl)cc1
inactive: [4] | [6] | [7] | [9] | [11] | [18] | [14] | [19]
active: [1] 2.64 µM | [5] 4.69 µM | [13] 16.6 µM

CCNC(=O)Nc1ccc(-c2nc3c(c(N4CCOC[C@H]4C)n2)CCN(C2COC2)C3)cc1
active: [1] 0.469 µM | [3] 2.09 µM | [4] 0.833 µM | [5] 0.59 µM | [6] 0.935 µM | [15] 0.59 µM | [7] 1.18 µM | [8] 5.26 µM | [9] 1.66 µM | [10] 0.418 µM | [11] 0.833 µM | [12] 0.526 µM | [18] 0.469 µM | [13] 1.05 µM | [14] 1.05 µM | [19] 0.0372 µM
